# From PubChem BioAssay (NCI)
# Values joined by “and” are separate entries in the source; they are usually repeats but may differ in a detail not shown here. Equal entries are not always repeated. About 83,000 compounds went through this panel and 20% of them were active in at least one assay; those are over-represented in the sample as a whole.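 Step 1: grow cells in 96-well plates. Step 2: add test compound at a single concentration. Step 3: incubate 48 h. Step 4: record percent growth.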 Active and inactive are the calls of the source. Where a SMILES comes first, the peptide text is derived from it. The star is where a group is joined. Trt = c1ccc(C(c2ccccc2)(c2ccccc2)*)cc1; Cbz = O=C(OCc1ccccc1)*
# System: SK-OV-3 ovarian
# Assay: NCI-60 one-dose screen, 48 h (100 = growth as untreated, 0 = no growth, -100 = all killed)
# Conditions: 10 µM
# Description: Growth inhibition of the SK-OV-3 human tumor cell line is measured as a screen for anti-cancer activity. Cells are grown in 96 well plates and exposed to the test compound for 48 hours. Compounds are tested at a single concentration, which is 10^-5 M for most compounds. The reported endpoint is percent growth (GI% or GIPRCNT), where numbers from 0 - 100% represent growth inhibition, and numbers from -100% - 0 represent cell death. For example, a value of 40 represents 60% growth inhibition. A value of 0 means no net growth occurred over the course of the experiment. A value of -40 indicates 40% of cells at the beginning of the experiment died by the end of the experiment. A value of -100 means all cells are dead at the end of the experiment.
# NCI-60 Human Tumor Cell Lines Screen was performed using the standard one-dose NCI protocol, which is described in more detail at https://dtp.cancer.gov/discovery_development/nci-60/default.htm.
# Compounds with GIPRCNT values below 10 were considered active. Activity score was based on GIPRCNT using the following formula: […]
# Score is 0 for GIPRCNT values of 100 or above, 50 for GIPRCNT values of 0, and 100 for GIPRCNT values of -100.
row,SMILES,growth
1,O=C(O)c1c(Cl)c(Cl)c(Cl)c(Cl)c1-c1c2cc(I)c(=O)c(I)c-2oc2c(I)c(O)c(I)cc12,101% (inactive) and 92.4% (inactive) and 93.1% (inactive)

# Same assay, conditions: 10 µM unless noted
row,SMILES,growth
1,Cc1cc(N)c2ccccc2[n+]1CCCCCCCCCC[n+]1c(C)cc(N)c2ccccc21,9.8% (active) and -29.2% (active)
2,COC(=O)Nc1nc2ccc(C(=O)c3ccccc3)cc2[nH]1,22.8% (inactive) and 28.9% (inactive) and 32.6% (inactive)
3,CCC(CCCN(CC)CCc1ccccc1)OC(=O)c1cc(OC)c(OC)c(OC)c1 (stereo not given),83.5% (inactive)
4,Cc1ccnc2c1ccc1c(C)ccnc12,3.59% (active)
5,Oc1c(Br)cc(Cl)cc1C(c1cc(Cl)cc(Br)c1O)C(Cl)(Cl)Cl,32.5% (inactive)
6,Cc1c2ccccc2c(C)c2c1ccc1ccccc12,99.4% (inactive)
7,COC(=O)c1nc(=S)[nH]c(C(=O)OC)c1C(=O)c1ccccn1,63.2% (inactive)
8,CN(C)c1ccc(/C=N/N=C(\C#N)[S][Sn]([Cl])([c]2ccccc2)[c]2ccccc2)cc1,99.7% (inactive)
9,O=C1C2=C(Nc3cc([N+](=O)[O-])ccc3N2)OC1c1c2ccccc2cc2ccccc12 (stereo not given),104% (inactive)
10,C1=C(c2ccccc2)C(c2ccc(OCCN3CCCCC3)cc2)Oc2ccccc21 (stereo not given),74% (inactive)
11,CCOC(=O)/C=C/c1ccc([N+](=O)[O-])o1,106% (inactive)
12,Cn1c2c(c3ccccc31)CCN1C[C@@H]3CCCC[C@H]3C[C@@H]21,9.15% (active)
13,CC(C)(C)c1ccc(O)c(C2CCCCC2)c1,109% (inactive)
14,CN(C)CCOc1ccc2c(c1)C(=O)/C(=C\c1ncc([N+](=O)[O-])n1C)C2,-42.6% (active)
15,COC(=O)C(CSC(c1ccccc1)(c1ccccc1)c1ccccc1)NC(=O)C(CC(N)=O)NC(=O)OCc1ccccc1 (stereo not drawn) (Cbz-Asn-Cys(Trt)-OMe; configuration not given here),14.2% (inactive)
16,COc1cc(NS(C)(=O)=O)ccc1Nc1c2ccccc2nc2ccccc12,32.5% [2.5 µM] (inactive)
17,O=C1c2ccccc2C(=O)c2sc(Nc3cccc(Cl)c3)nc21,86.9% (inactive)
18,CN(C)c1ccc(N=Nc2cccc3ccccc23)cc1,80.1% (inactive)
19,CC1=CC(O)C2CC1C2(C)C (stereo not given),94.3% (inactive) and 104% (inactive)

row,SMILES,growth
1,COC(=O)[C@@]12OC[C@]34[C@H]([C@@H](O)[C@@H]1O)[C@@]1(C)[C@H](O)C(=O)C=C(C)[C@@H]1C[C@H]3OC(=O)C(OC(C)=O)[C@@H]24 (stereo not given in full),-9.46% (active)
2,Nc1nc(N)c2c(ccc3c2ccn3Cc2cccc([N+](=O)[O-])c2)n1,-100% (active)
3,NC(N)=N/N=C/c1ccc([N+](=O)[O-])o1,116% (inactive)
4,Oc1ccc(/C=N/NC(=S)Nc2ccccc2)nc1,18.9% (inactive)
5,CCC(=O)Sc1ccccc1C(=O)Nc1ccc(Cl)cc1,87.3% (inactive)
6,CC(=Nc1ccc(N(C)C)cc1)c1ccccc1,73% (inactive)
7,CC(=O)C(=Cc1ccc(C=C(C(C)=O)C(C)=O)cc1)C(C)=O,93.9% (inactive)
8,O=[N+]([O-])c1ccc2c(N=Nc3ccc4ccccc4c3O)c(O)cc(S(=O)(=O)O)c2c1,90% (inactive)
9,CCCCCCCCCCCCCCCCN(CC)CC,-46.1% (active)
10,N[C@H](C(=O)O)[C@@H]1CC(Cl)=NO1,34.1% [20 µM] (inactive)
11,Cc1ccnc(NC(c2ccccc2)c2ccc3cccnc3c2O)c1 (stereo not given),57.5% (inactive)
12,COc1ccc(-c2cscc2N)cc1,80.2% [100 µM] (inactive)
13,CNc1ccc2c(c1)c1ccccc1n2C,106% (inactive)
14,N#CC1C(=O)SC2c3ccccc3C(=O)c3ccccc3C12 (stereo not given),98.2% (inactive)
15,O=Nc1ccccc1N=O,116% (inactive)
16,O[C@H]1[C@H]2c3cc4c(cc3CN3CCC(=C[C@@H]1O)[C@H]23)OCO4,22% (inactive)
17,CCN(CC)CC(C)(C)C(=O)/C=C/c1ccc(Cl)c(Cl)c1,42.7% (inactive)
18,O=C1NC(=O)/C(=C/C=C/c2ccccc2)S1,74.7% (inactive)
19,O=C(Nc1cccc(Br)c1)Oc1ccc(Cl)c2cccnc12,95.6% [100 µM] (inactive)

# Same assay, conditions: 100 µM
row,SMILES,growth
1,O=C(O)c1c(Cl)c(Cl)c(Cl)c(Cl)c1-c1c2cc(I)c(=O)c(I)c-2oc2c(I)c(O)c(I)cc12,-73.9% (active)
